ssDAF-12 act: activators of S. stercoralis DAF-12 nuclear receptor | AID 652126 | actives 1% (n = 370,000) | activation, % at 6.8 µM | HEK293 ssDAF-12/GRIP1 lit1-tk-luc reporter, luminescence; % of 3 µM dafachronic acid response;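 active = activation above the mean over all tested compounds plus 3 SD, cut at about 0.9% in these data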;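 also: 0% = DMSO-only wells and 100% = 3 µM delta7-dafachronic acid wells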
hcDAF-12 act: activates DAF-12 receptor from parasite H. contortus | HEK293 hcDAF-12 lit1-tk-luc reporter, luminescence; 0% DMSO, 100% Δ7-dafachronic acid | activation, % at 6.8 µM | actives 1.4% (n = 370,000);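 active = activation above the mean of all tested compounds plus 3 SD, cut at about 5.5% in these data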;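 also: 100% = response to 3 µM Δ7-dafachronic acid high control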
hgDAF-12 ag: activates the H. glycines DAF-12 receptor ligand-binding domain. HEK293 GAL4-hgDAF12 UAS-luciferase reporter, agonist luminescence; normalized to butyrate control. AID 687014. activation, % at 6.8 µM. actives 1.8% (n = 370,000);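 active = activation above a cutoff set at the mean of all screened compounds plus 3 SD, cut at about 10% in these data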;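 also: 0% = DMSO wells and 100% = sodium butyrate wells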
SMARCA2 act: increases SMARCA2 function in MMTV reporter cells; MG213 cells, MMTV-luciferase reporter, dexamethasone, overnight; activation, % at 9.1 µM; actives 1% (n = 370,000); in the data active = activation above about 7.8%;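 also: 0% = vehicle wells and 100% = reference activator wells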
DAX1 inh: inhibitors of DAX1 repression of SF-1 activated StAR promoter. HEK293T StAR-luciferase reporter, SF-1/DAX-1 repression relief. inhibition, % at 6.8 µM. actives 1.1% (n = 370,000). AID 652010;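 active = inhibition above the mean over all tested compounds plus 3 SD, cut at about 3.6% in these data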;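 also: 0% = DAX-1 cells with DMSO and 100% = cells lacking DAX-1 with DMSO; higher inhibition means more luminescence from relief of DAX-1 repression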
SMARCA2 conf: confirmation of SMARCA2 (BRM) function activators; actives 30% (n = 3,500); MG213 cells, MMTV-luciferase with dexamethasone, luminescence, overnight; MG213 cells expressing E1A, Rb sequestered; DMSO wells 0%, reference activator 100%; shares compounds with SMARCA2 act; AID 652260; activation, % at 9.1 µM;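 active = activation above its plate's cutoff, the mean activation of tested wells plus 3 SD, cut at about 7.9% in these data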
GAL4-VP16 Luc: GAL4-VP16 reporter activation counter-screen. shares compounds with SMARCA2 act. HEK293 GAL4-VP16 pG5luc reporter, luciferase luminescence; scaled: DMSO wells 0%, SAHA wells 100%. activation, % at 9.1 µM. actives 41% (n = 3,500). AID 686939;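 active = activation above the solvent-only control well mean plus 3 SD, averaged across control plates, cut at about 5.2% in these data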
Starred values were filed as active, the others as inactive; · = not tested or not shown. This is a sample that favours compounds with a hit; in the whole collection about 4.2% have one here.

SMILES	ssDAF-12 act	hcDAF-12 act	hgDAF-12 ag	SMARCA2 act	DAX1 inh	SMARCA2 conf	GAL4-VP16 Luc
CCc1ccc(NC(=O)C(=S)NC2CCCCC2)cc1	-1	2	8	4	1	·	·
C/C(=N\NC(=O)c1ccc2c(c1)OCO2)c1ccc(NC(=O)CCCC(=O)O)cc1	-1	1	7	8.3*	2	-5	1
CCCCOCC1CN(Cc2ccccc2OC)S(=O)(=O)c2cc(Cl)ccc2O1 (stereo unspecified)	0	-1	0	-4	-1	·	·
COC(=O)c1cc(NC(=O)c2c(C)noc2C)ccc1N1CCOCC1	-1	-1	0	9.2*	1	3	0
COc1cc(CC(=O)N2CCN(S(=O)(=O)c3ccc(C(C)C)cc3)CC2)cc(OC)c1OC	-1	-2	-1	-5	0	·	·
O=c1c(/C=C(\O)c2ccc(F)cc2)nc2ccccc2n1-c1ccccc1	-1	-2	0	1	0	·	·
C=C(C)C(=O)Oc1ccc(N2C(=O)CCC2=O)cc1	-1	-3	-2	1	-1	·	·
CC(Oc1ccc(Br)cc1)C(=O)O/N=C(\N)c1ccncc1 (stereo unspecified)	-1	-1	-2	12*	-4	-4	0
COc1ccc(N2CC(C(=O)Nc3ccc(S(=O)(=O)Nc4nc(C)cc(C)n4)cc3)CC2=O)cc1 (stereo unspecified)	-1	0	1	9.4*	-1	-2	0
C#CCN(Cc1ccco1)C(=O)c1nnc2c3ccccc3n(S(=O)(=O)c3ccccc3)c2n1	-1	2	-1	3	0	·	·
O=C(Nc1ccc(-c2nc3ccccc3[nH]2)cc1)c1ccc2c(c1)OCO2	-2	-2	-6	19*	0	13*	4
O=[N+]([O-])c1cccnc1Oc1ccc(F)cc1	-2	1	-1	-2	0	·	·
COc1ccc(Nc2c(-c3cc4ccccc4o3)nc3nc(C)cc(C)n23)cc1	1	4	4	8.6*	-1	0	2
O=C(Nc1ccc(Br)c(C(F)(F)F)c1)[C@@H]1CC=C[C@@H]2CCN(CC3CC3)C(=O)[C@@H]21	-2	-2	-1	·	·	·	·
O=C(OCC(=O)N1CCc2ccccc21)c1ccccc1F	0	4	2	-1	2	·	·
COc1cc(CCN=Cc2cccc(OC)c2O)c([N+](=O)[O-])cc1OC	-1	2	3	-1	1	·	·
CC(Cc1ccccc1)Nc1ncnc2c1ncn2C1OC(CO)C(O)C1O (stereo unspecified)	-1	-3	-4	3	1	·	·
O=C(CN1CCOCC1)Nc1ccc(-c2nc3ccccc3[nH]2)cc1	-1	-1	6	1	1	·	·
Fc1ccc(NCc2cn3ccccc3n2)cc1	-1	2	9	9.7*	2	7	6.3*
Cn1c(=O)c(C(=O)c2ccccc2)nc2ccccc21	-1	-1	0	0	0	·	·
Cn1nc(C(C)(C)C)cc1C(=O)N1CCCCC1c1cc(C(=O)NCc2ccccc2)no1 (stereo unspecified)	-1	1	-1	-7	-3	·	·
CCCCNC(=O)c1cc2c(=O)n3cccc(C)c3nc2n(Cc2ccncc2)c1=N	-1	0	2	9.7*	1	13*	-1
Cc1nn(C)c(C(=O)N/N=C/c2ccc(Br)cc2)c1Cl	-1	-2	4	-1	0	·	·
CCc1nc2c(OCC(=O)c3ccc(Cl)cc3Cl)cccn2c1N(C=O)Cc1ccccc1	0	0	0	-3	1	·	·
Nc1ccc2c(c1)C(=O)c1ccccc1-2	-1	-1	0	-2	0	·	·
SMILES	ssDAF-12 act	hcDAF-12 act	hgDAF-12 ag	SMARCA2 act	DAX1 inh	SMARCA2 conf	GAL4-VP16 Luc
COc1ccc(Cn2cc(C(=O)c3ccccc3)c(=O)c3cc(OC)ccc32)cc1	-2	-1	1	8.9*	-1	-2	0
O=C1C(=Cc2cccc(Cl)c2)CCc2ccccc21	-1	1	7	1	1	·	·
CC1(C)Cc2c(C#N)c(NCCO)nc(-c3ccco3)c2CO1	-1	1	0	8.6*	0	0	2
OCC1OC(n2cnc3c(/C=C(\O)c4ccccc4)ncnc32)C(O)C1O (stereo unspecified)	-1	2	8	8.9*	1	-2	3
Cc1cc(C)cc(N(CC(=O)NC2CCC(C)CC2)S(=O)(=O)c2ccc(Br)s2)c1 (stereo unspecified)	0	0	1	-1	0	·	·
Cn1ncc([N+](=O)[O-])c1C(=O)Nc1ccc(-c2nc3ccccc3[nH]2)cc1	-1	-1	2	9.6*	1	12*	2
COC(=O)c1c(C)[nH]c(C(=O)CN2C(=O)C3CC=CCC3C2=O)c1C (stereo unspecified)	-1	2	4	9.0*	2	6	5
C=C(C)C(=O)Oc1ccc(N=Nc2ccc(C)cc2)ccc1=O	0	2	4	19*	1	-1	9.1*
O=C(NC1=NCCS1)c1ccccc1Cl	-2	-1	2	-1	1	·	·
O=C(N/N=C1\CCc2ccccc21)c1ccccc1O	1	6.1*	8	10.0*	4.4*	5	7.4*
O=C(Nc1ccccn1)c1cccc(S(=O)(=O)N2CCCc3ccccc32)c1	-1	-1	1	-1	-2	·	·
COc1ccc(CCNC(=O)CCn2c(=O)c3cccn3c3cccnc32)cc1OC	-1	-3	0	12*	0	7.9*	1
CC(=O)Nc1cc(-c2ccc(F)cc2)[nH]n1	-1	3	3	11*	1	0	1
CCOc1ccc(N2C(=O)CC(SCCN)C2=O)cc1 (stereo unspecified)	-1	4	10	14*	2	7.8*	9.6*
O=C(Nc1cc(-c2ccccc2)[nH]n1)c1ccccc1F	-1	2	12*	9.3*	2	3	10*
COc1cccc(N/C=C/C(=O)c2ccc(OC)c(OC)c2)c1	-1	-2	2	2	0	·	·
Cc1ccc(NCCC(=O)c2cccs2)cc1	1.4*	5	12*	11*	4.2*	7	14*
CC(C)[C@@H](CO)N(Cc1cn(Cc2ccccc2)nn1)S(=O)(=O)c1ccccc1Br	-1	-2	1	-2	0	·	·

Screens: PubChem, The Scripps Research Institute Molecular Screening Center
